The nature of assay [1]: Nuclear factor erythroid 2-related factor 2/antioxidant responsive element (Nrf2/ARE) small molecule agonists: qHTS cell viability counter screen in human keratinocytes (AID 1919968; active = well fitted curve in the direction sought with a large enough effect in the repeat runs; an effect the other way counts as inactive or inconclusive; note: nearly all actives have a fitted effect of over 55% in size). In short, it runs like this: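 Cytotoxicity was multiplexed with the Nrf2/ARE luciferase assay in the same wells. Stably transfected HaCaT keratinocytes were treated with test compounds for 23 h at 37 C. Cell viability was then measured by CellTiter-Fluor fluorescence.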

Assay [2] in a line: Nuclear factor erythroid 2-related factor 2/antioxidant responsive element (Nrf2/ARE) small molecule agonists: luciferase reporter gene qHTS assay in human keratinocytes (AID 1919969). Note: nearly all actives have a fitted effect of over 35% in size.
Assay [3] deals with Gonadotropin-releasing hormone receptor (Homo sapiens) (UniProt P30968). In words: Human gonadotropin-releasing hormone receptor (GnRHR) small molecule agonists, calcium flux assay in GnRHR-HEK293 cells (AID 1920063). Note: nearly all actives have a fitted effect of over 35% in size. In short, it runs like this: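 Agonist activity was measured as intracellular calcium flux in HEK293 cells engineered to stably express human GnRHR. After dye loading for 1 hour at 37 C, compounds in DMSO were added and fluorescence was followed for 3 minutes.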
For orientation: Calcium assays in cells follow changes in intracellular calcium, usually with a dye or a luminescent sensor.

Assay [4] has as its target KiSS-1 receptor (Homo sapiens) (UniProt Q969F8). The assay is described as follows: Human kisspeptin (KISS1R) small molecule agonists, calcium flux assay in KISS1R-HEK293 cells (AID 1920064; active = well fitted curve in the direction sought with a large enough effect in the repeat runs; an effect the other way counts as inactive or inconclusive). The method, boiled down: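 Agonist activity is monitored as intracellular calcium rise in engineered HEK293 cells carrying human KISS1R. Cells are dye-loaded for 1 h at 37 C before compound addition, and fluorescence is recorded for 3 min.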

Assay [5] is described as follows: G protein-coupled receptor (GPCR) small molecule agonists, calcium flux assay: HEK293 wild type cell line counter screen (AID 1920065). The method, boiled down:
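Seed cells, incubate 18 h (37 C, 5% CO2); add calcium dye, 1 h at 37 C; pin-transfer compounds, ATP control or DMSO; read fluorescence 480/540 nm each second for 3 min.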

A short description of assay [6]: p53 small molecule agonists, cell-based qHTS assay with human liver microsomes: qHTS cell viability counter screen (AID 1963579). Note: nearly all actives have a fitted effect of over 45% in size. In short, it runs like this:
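Seed p53RE-bla cells at 4,000 per well; incubate 5 h at 37 C; add compound, human liver microsomes and NADPH; incubate 16 h at 37 C; add CellTiter-Glo; after 30 min at room temperature, read luminescence.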
On the technique in general: qHTS replaces the single test concentration by a dilution series.

The nature of assay [7]: p53 small molecule agonists, cell-based qHTS assay with rat liver microsomes: qHTS cell viability counter screen (AID 1963580). Note: nearly all actives have a fitted effect of over 45% in size. In short, it runs like this:
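Counter screen for cytotoxicity under metabolic activation: rat liver microsomes and NADPH, 0.5 mg/mL final each, added with compounds to p53RE-bla HCT-116 cells; 16 h at 37 C, then ATP luminescence read.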

Assay [8] can be described thus: p53 small molecule agonists, cell-based qHTS assay: qHTS cell viability counter screen (AID 1963581). Note: nearly all actives have a fitted effect of over 45% in size. In short, it runs like this:
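Viability was counter-screened in parallel with the p53 agonist reporter by measuring intracellular ATP luminescence in the same HCT-116 p53RE-bla wells after 16 h compound treatment at 37 C.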

A short description of assay [9]: p53 small molecule agonists, cell-based qHTS assay (AID 1963582; active = well fitted activation curve with a large enough effect in the signal ratio in the repeat runs, not every such curve was filed as active; the % refers to the signal ratio). The method, boiled down:
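Cells carrying a p53-responsive bla reporter are treated with test compounds for 16 h at 37 C; beta-lactamase activity is then detected with LiveBLAzer B/G FRET substrate after 2 h at room temperature.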

The target in assay [10] is 5-hydroxytryptamine receptor 2A (Homo sapiens) (UniProt P28223). The assay is described as follows: 5-hydroxytryptamine receptor 2A (HTR2A) small molecule antagonists, cell-based qHTS assay (AID 1963586). Note: nearly all actives have a fitted effect of over 45% in size. The method, boiled down: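 CHO cells stably expressing human HTR2A were plated for 18 h at 37 C, then loaded with calcium dye for 1 h. Compounds were preincubated 5 min at room temperature before DOI (4 nM solution) was added. Kinetic fluorescence was read for 3 min.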

For assay [11] the target is unchanged. The assay is described as follows: 5-hydroxytryptamine receptor 2A (HTR2A) small molecule agonists, cell-based qHTS assay (AID 1963587). Note: nearly all actives have a fitted effect of over 30% in size. Note: potency is the fitted concentration of half-maximal effect. In short, it runs like this: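 HTR2A-CHO cells, plated 18 h at 37 C/5% CO2, dye-loaded 1 h at 37 C; compounds in DMSO added by pin tool (agonist mode). Intracellular calcium flux read as kinetic fluorescence on FDSS over 2 min at 1 s intervals.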

In assay [12] the target is Muscarinic acetylcholine receptor M1 (Homo sapiens) (UniProt P11229). In words: Cholinergic receptor muscarinic 1 (CHRM1) small molecule antagonists, cell-based qHTS assay (AID 1963588). Note: nearly all actives have a fitted effect of over 40% in size. In short, it runs like this:
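Compounds were tested at 15 concentrations in three independent runs. Dye-loaded CHRM1-CHO cells were exposed 5 min at room temperature before stimulation by acetylcholine added at 50nM. Intracellular calcium was read kinetically on FDSS for 3 min.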

Assay [13] shares this target. In words: Cholinergic receptor muscarinic 1 (CHRM1) small molecule agonists, cell-based qHTS assay (AID 1963589). Note: nearly all actives have a fitted effect of over 35% in size. The method, boiled down: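 Cells were plated and incubated 18 h at 37 C/5% CO2, loaded with calcium dye for 1 h at 37 C, then treated with compounds in DMSO. Fluorescence was recorded kinetically at 1 sec intervals.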
A short description of assay [14]: cAMP Responsive Elements (CRE) small molecule agonists, cell-based qHTS assay (AID 1963590). The method, boiled down: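 Cells carrying a CRE-driven beta-lactamase reporter (HEK 293T) are seeded, incubated overnight (18 h), and treated with test compounds for 3 h at 37 C; reporter activity is then detected with a FRET substrate after 2 h at room temperature.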
Assay [15] can be described thus: cAMP Responsive Elements (CRE) small molecule antagonists, cell-based qHTS assay (AID 1963591; active = well fitted inhibition curve with a large enough effect in the signal ratio in the repeat runs, not every such curve was filed as active; the % refers to the signal ratio). The method, boiled down:
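Cells (CRE-bla HEK 293T, DMEM with 10% dialyzed FBS and 25 mM HEPES) are seeded and incubated 18 h. Compounds are added with NKH477 agonist at 0.25 uM final for 3 h, then FRET substrate for 2 h.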

For assay [16], the target named is Beta-2 adrenergic receptor (Homo sapiens) (UniProt P07550). In words: Adrenergic beta2 receptor (ADRB2) small molecule agonists, cell-based qHTS assay (AID 1963593).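 Note: CHO cells stably overexpressing human ADRB2.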 In short, it runs like this: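 CHO cells stably over-expressing ADRB2 were plated overnight at 37C, then dosed with compounds plus a stimulation mix containing 100uM IBMX and 25uM Ro-20-1724 for 0.5hr at room temperature. cAMP was measured by HTRF competition, 1hr.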

Assay [17] concerns the target D(2) dopamine receptor (Homo sapiens) (UniProt P14416). In words: Dopamine D2 receptor (DRD2) small molecule antagonists, cell-based qHTS assay (AID 1963595; active = well fitted inhibition curve with a large enough effect in the signal ratio in the repeat runs, with a control signal flat; the % refers to the signal ratio). In short, it runs like this:
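Antagonist mode in DRD2-HEK293 cells: after compound addition with 0.1 mM Ro20-1724, cells received quinpirole (12 nM) and NKH477 (200 nM) for 30 min at room temperature; HTRF cAMP read after 1 h detection.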

Assay [18] has as its target Beta-2 adrenergic receptor (Homo sapiens) (UniProt P07550). In words: Adrenergic beta2 receptor (ADRB2) small molecule antagonists, cell-based qHTS assay (AID 1963592). Note: series mostly up to about 92 µM; nearly all actives have a fitted effect of over 50% in size. The method, boiled down:
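Assay format: CHO-ADRB2 cells, 18-20hr seeding at 37C/5% CO2, then compound plus 1nM isoproterenol agonist mix for 0.5hr RT. Homogeneous time-resolved fluorescence cAMP detection after 1hr, expressed as 665/615 nm ratio.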

Assay [19] addresses D(2) dopamine receptor (Homo sapiens) (UniProt P14416). The assay is described as follows: Dopamine D2 receptor (DRD2) small molecule agonists, cell-based qHTS assay (AID 1963594). Note: nearly all actives have a fitted effect of over 35% in size. In short, it runs like this:
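HEK293 cells stably expressing DRD2 were cultured 24 h at 37 C, then given Ro20-1724 (0.1 mM final) and compounds for 10 min at room temperature. NKH477 (200nM) was then added for 30 min. cAMP was read by HTRF.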

Assay [20] is described as follows: p53 small molecule agonists, cell-based qHTS assay with rat liver microsomes (AID 1963578). The method, boiled down: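 Fluorescence from a beta-lactamase reporter under a p53 response element was measured after cells had been incubated 16 h at 37 C with test compound and rat liver microsomes plus NADPH (0.5 mg/mL final each).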

Several values for one entry are separate records, joined by “and”; a condition that tells them apart may be missing. Equal entries are not always repeated. Results filed as inconclusive are left out. Activity calls are given as the source filed them. Unless noted, calls come from the whole dose curve.

Chain of D(2) dopamine receptor (Homo sapiens) (P14416 whole entry, looked up): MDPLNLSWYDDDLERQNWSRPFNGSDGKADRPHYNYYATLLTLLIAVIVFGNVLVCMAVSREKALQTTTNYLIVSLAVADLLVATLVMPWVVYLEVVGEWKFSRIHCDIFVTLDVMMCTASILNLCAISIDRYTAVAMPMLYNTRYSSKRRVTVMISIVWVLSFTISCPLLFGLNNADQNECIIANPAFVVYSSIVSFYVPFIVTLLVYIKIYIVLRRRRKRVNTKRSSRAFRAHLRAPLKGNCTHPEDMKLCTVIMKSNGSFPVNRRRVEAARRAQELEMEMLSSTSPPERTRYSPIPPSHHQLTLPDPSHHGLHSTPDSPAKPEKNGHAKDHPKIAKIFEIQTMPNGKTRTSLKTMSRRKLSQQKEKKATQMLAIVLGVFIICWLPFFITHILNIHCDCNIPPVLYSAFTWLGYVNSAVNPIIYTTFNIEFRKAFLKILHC
Chain of 5-hydroxytryptamine receptor 2A (Homo sapiens) (P28223 whole entry, looked up): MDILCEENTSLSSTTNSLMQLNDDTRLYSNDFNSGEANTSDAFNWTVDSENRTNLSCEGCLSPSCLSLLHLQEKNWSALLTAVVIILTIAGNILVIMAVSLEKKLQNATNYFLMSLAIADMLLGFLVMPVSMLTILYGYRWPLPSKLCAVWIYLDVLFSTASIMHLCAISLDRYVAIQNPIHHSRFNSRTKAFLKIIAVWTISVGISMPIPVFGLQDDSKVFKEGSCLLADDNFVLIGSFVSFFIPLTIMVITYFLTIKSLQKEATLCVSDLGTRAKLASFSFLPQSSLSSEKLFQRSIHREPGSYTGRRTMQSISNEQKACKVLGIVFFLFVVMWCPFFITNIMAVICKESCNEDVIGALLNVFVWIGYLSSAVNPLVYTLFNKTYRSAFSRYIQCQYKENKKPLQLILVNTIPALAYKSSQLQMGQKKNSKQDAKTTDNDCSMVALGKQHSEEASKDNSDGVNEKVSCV
Chain of KiSS-1 receptor (Homo sapiens) (Q969F8 whole entry, looked up): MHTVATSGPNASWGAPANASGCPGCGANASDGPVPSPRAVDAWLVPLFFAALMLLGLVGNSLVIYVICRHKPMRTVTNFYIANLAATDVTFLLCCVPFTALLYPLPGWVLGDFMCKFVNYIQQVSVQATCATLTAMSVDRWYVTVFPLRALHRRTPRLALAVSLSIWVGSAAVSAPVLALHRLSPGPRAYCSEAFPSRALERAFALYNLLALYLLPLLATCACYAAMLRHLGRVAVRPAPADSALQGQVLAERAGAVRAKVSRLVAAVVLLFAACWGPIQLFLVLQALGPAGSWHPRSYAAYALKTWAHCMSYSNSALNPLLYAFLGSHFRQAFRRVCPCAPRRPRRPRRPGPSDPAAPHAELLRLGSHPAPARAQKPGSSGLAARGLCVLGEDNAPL
Chain of Gonadotropin-releasing hormone receptor (Homo sapiens) (P30968 whole entry, looked up): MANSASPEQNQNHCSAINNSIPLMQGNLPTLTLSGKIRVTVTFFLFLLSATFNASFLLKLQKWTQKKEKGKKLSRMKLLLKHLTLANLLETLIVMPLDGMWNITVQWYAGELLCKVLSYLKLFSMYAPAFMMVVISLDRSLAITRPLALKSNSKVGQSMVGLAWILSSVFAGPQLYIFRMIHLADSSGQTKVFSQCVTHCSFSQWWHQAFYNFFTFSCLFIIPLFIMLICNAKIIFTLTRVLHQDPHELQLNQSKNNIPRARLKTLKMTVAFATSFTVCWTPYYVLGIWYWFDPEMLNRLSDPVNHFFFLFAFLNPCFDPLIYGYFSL
Chain of Muscarinic acetylcholine receptor M1 (Homo sapiens) (P11229 whole entry, looked up): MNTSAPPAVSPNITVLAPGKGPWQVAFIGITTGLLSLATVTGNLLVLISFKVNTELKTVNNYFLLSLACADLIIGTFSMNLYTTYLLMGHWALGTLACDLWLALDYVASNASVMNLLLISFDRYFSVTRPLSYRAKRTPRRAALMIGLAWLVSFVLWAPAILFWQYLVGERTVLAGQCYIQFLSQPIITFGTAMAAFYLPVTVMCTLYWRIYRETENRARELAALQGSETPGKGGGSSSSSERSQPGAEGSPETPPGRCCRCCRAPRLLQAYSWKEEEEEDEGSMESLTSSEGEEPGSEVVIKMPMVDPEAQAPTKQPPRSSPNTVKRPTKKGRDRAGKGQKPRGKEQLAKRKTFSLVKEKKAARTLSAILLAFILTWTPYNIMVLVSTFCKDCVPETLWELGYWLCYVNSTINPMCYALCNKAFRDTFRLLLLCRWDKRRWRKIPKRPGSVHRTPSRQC
Chain of Beta-2 adrenergic receptor (Homo sapiens) (P07550 whole entry, looked up): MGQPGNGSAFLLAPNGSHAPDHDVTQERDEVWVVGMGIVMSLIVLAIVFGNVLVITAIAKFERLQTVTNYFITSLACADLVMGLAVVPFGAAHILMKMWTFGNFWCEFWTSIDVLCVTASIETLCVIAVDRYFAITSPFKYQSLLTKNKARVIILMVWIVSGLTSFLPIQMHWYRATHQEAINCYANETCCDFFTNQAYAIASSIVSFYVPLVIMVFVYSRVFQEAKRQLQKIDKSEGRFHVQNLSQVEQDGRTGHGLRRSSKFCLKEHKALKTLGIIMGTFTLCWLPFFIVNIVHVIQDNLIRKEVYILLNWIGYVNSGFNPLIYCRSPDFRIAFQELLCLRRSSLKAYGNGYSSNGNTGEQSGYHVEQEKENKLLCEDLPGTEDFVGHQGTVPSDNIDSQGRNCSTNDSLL

Turning to `C#CC(C)(O)CC(C)C` (centres undefined), the Potency result in assay [1], in [2], in [3], in assay [4], in assay [5] and in assay [6] was “inactive” each time. For the same compound, the Potency result in assay [7], in assay [8], in [9], in assay [10], in assay [11] and in assay [12] was “inactive” in each case. In addition, the Potency entry in assay [13], in assay [14], in [15], in assay [16] and in [17] was “inactive” each time.
In the case of `COc1ccc(COC(C)=O)cc1`, the Potency entry in assay [1], in [2], in [3], in assay [4], in assay [5] and in assay [6] was “inactive” in each case. Also, the Potency result in assay [7], in [8], in [10], in assay [11], in assay [12] and in [13] was “inactive” in each case. Also, the Potency entry in [14], in [15], in assay [18], in [16], in assay [19] and in assay [17] was “inactive” each time.
On to `O=C1OC(=O)c2c(Cl)c(Cl)c(Cl)c(Cl)c21`, for which the Potency result in assay [1], in assay [2], in assay [3], in [4], in [5] and in assay [20] was “inactive” throughout. Further, the Potency result in assay [6], in assay [7], in [9], in [10], in assay [11] and in assay [12] was “inactive” each time. Also, the Potency result in assay [13], in [14], in [15], in [18], in assay [16] and in assay [19] was “inactive” throughout. Further, in assay [17], the Potency entry is “inactive”.
Take `CC(C)=CCCC(C)CC=O` (centres undefined): the Potency entry in assay [1], in assay [2], in assay [3], in assay [4], in assay [5] and in [20] was “inactive” in each case. Also, the Potency entry in assay [7], in [8], in [9], in assay [14], in [15] and in assay [18] was “inactive” each time. Besides, the Potency result in assay [16], in [19] and in assay [17] was “inactive” throughout.
Consider `O=C1Nc2ccccc2C1=O`, for which the Potency entry in assay [1], in [2], in assay [3], in [4], in assay [5] and in assay [20] was “inactive” in each case. The Potency result in assay [6], in assay [7], in [8], in assay [10], in assay [11] and in assay [12] was “inactive” throughout. The Potency entry in assay [13], in [14], in assay [15], in assay [18], in [16] and in assay [17] was “inactive” each time.
For the compound `O=P(OC(CCl)CCl)(OC(CCl)CCl)OC(CCl)CCl`, the Potency entry in assay [1], in [2], in assay [3], in [4], in [5] and in assay [20] was “inactive” in each case. Besides, the Potency entry in assay [6], in assay [7], in assay [8], in assay [9], in [10] and in assay [12] was “inactive” each time. In addition, the Potency result in [13], in assay [14], in assay [15], in assay [18], in [19] and in [17] was “inactive” in each case. Also, in assay [11], the Potency is 43.4 µM (active) and 2.19 µM (active).
For `C(=C\c1ccccc1)/c1ccccc1`, the Potency result in assay [1], in assay [2], in [3], in [4], in assay [5] and in assay [20] was “inactive” each time. The Potency result in assay [6], in assay [7], in assay [8], in assay [10], in assay [11] and in [12] was “inactive” in each case. Further, the Potency result in assay [13], in assay [14], in [15], in assay [18], in [16] and in assay [19] was “inactive” throughout. The Potency result in assay [17] is “inactive”.
As for `CC(O)C(CO)C(C)O` (centres undefined), the Potency result in [1], in assay [2], in assay [3], in assay [4], in assay [5] and in assay [20] was “inactive” in each case. Besides, the Potency result in [6], in assay [7], in assay [9], in [10], in [11] and in [12] was “inactive” in each case. Moreover, the Potency entry in assay [13], in [14], in assay [15], in assay [18], in assay [16] and in assay [19] was “inactive” in each case. For the same compound, the Potency result in assay [17] is “inactive”.

The record behind these values is PubChem BioAssay (Tox21).
